PubChem BioAssay AID1304 (The Scripps Research Institute Molecular Screening Center, 2008)
“And” between values parts separate entries of the source, which are not always exact repeats. Equal entries are not always repeated. Among all 220,000 compounds or so, about 800 (0.36%) were called active. Shown is part of a subset that was picked to be rich in actives. A number with no mark means an inactive call. Cut-off read from the data, not from the text of the source: active = activation above about 33% (passing the limit was not always enough); inactive = the rest.

Each compound was assayed against Neuropeptide Y receptor type 1 (Homo sapiens) (UniProt P25929) (assay: NPY-Y1 receptor potentiators or agonists, primary screen, cell-based (AID 1304;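 note: cells stimulated with NPY at EC10 then isoproterenol at EC100; 0% = low agonist plus stimulus and 100% = saturating agonist plus stimulus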)). Conditions: NPY-Y1 expressing cells, potentiator/agonist activation; at 3.6 µM; stronger effect = higher value.
Chain of Neuropeptide Y receptor type 1 (Homo sapiens) (P25929 whole entry, looked up): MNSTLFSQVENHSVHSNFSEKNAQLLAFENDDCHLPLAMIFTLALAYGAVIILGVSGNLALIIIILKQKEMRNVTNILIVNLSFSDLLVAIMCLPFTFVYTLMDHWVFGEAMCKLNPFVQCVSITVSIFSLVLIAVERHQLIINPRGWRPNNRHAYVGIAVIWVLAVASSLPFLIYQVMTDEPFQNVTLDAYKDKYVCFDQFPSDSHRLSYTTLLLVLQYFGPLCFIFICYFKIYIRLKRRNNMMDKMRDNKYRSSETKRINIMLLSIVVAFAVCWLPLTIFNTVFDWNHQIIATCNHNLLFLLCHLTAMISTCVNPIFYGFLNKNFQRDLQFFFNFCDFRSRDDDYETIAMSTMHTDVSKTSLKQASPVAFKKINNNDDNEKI

SMILES	activation
CC(=O)c1ccc(NC(=O)C2CC(=O)Nc3nc4ccccc4n32)cc1 (stereo not drawn)	46.6% (active)
CC(=O)NCC(O)c1ccc([N+](=O)[O-])cc1 (stereo not drawn)	-3.81%
O=C(NC(=S)N1CCc2ccccc21)c1ccco1	5.18%
CC(O)c1nc2c(c(=O)n(C)c(=O)n2C)n1C (stereo not drawn)	11.7%
CCCCCCCCCCCCN1C(=O)CSC1c1cccnc1 (stereo not drawn)	5.01%
Cc1ccc(-c2ccc(/C=C(\C#N)C(N)=S)o2)c([N+](=O)[O-])c1	8.63%
Cc1cccc(C)c1OCC(O)CN1CCCCC1 (stereo not drawn)	1.8%
CCOc1ccc(NC(=O)CCC(=O)N/N=C/c2ccc([N+](=O)[O-])s2)cc1	19.1%
CC1=C/C(=N\S(=O)(=O)c2ccccc2)C(C(C)C)=CC1=O	2.13%
CCCCC(=O)Nc1cc(C)c2c(=O)oc3ccccc3c2n1	4.38%
O=C(O)C1CCN(c2ccc([N+](=O)[O-])cc2[N+](=O)[O-])CC1	-10.1%
COC(=O)c1ccc(COC(=O)c2cnccn2)cc1	-11.9%
COc1ccc(C(=O)NCC(=O)N/N=C/c2ccc([N+](=O)[O-])s2)cc1OC	6.89%
O=C(NCCCNc1ccc([N+](=O)[O-])cc1Cl)c1ccccc1F	-0.79%
CC(=O)Nc1ccc(OC(=O)COc2ccc(Br)cc2)cc1	-18.4%
COc1ccccc1OCCNCC(O)COc1cccc2[nH]c3ccccc3c12 (stereo not drawn)	107% (active) and 106% (active)
O=C(Nc1ccc(F)cc1F)N1CCCN(CCOc2ccccc2)CC1	4.67%
C#CCOCCOCCOCCNc1nc(N2CCN(C(=O)C(Cc3ccc(O)cc3)n3cc(C(N)CC(C)C)nn3)CC2)nc(N2CCN(C(=O)C(Cc3ccc(O)cc3)n3cc(C(N)C(C)CC)nn3)CC2)n1 (stereo not drawn)	11.7%
CCC(=O)N1c2ccccc2NC2=C(C(=O)CCC2)C1c1ccco1 (stereo not drawn)	19.7%
COC(=O)c1sc(C(F)(F)F)c(-c2ccccc2)c1S(=O)(=O)N(C)C	5.29%
COc1ccc(C(=O)C2CCCN(Cc3ccc4nonc4c3)C2)c(C)c1 (stereo not drawn)	-11.8%
O=C(N/N=C/c1ccc([N+](=O)[O-])o1)c1cccc(S(=O)(=O)N2CCOCC2)c1	-11.9%
COc1ccccc1NC(=O)/C=C/C(=O)O	-17.3%
CCCc1nc2oc3c(=O)[nH]cnc3c2c2c1COC(C)(C)C2	8.17%

SMILES	activation
CN(C)CCCN(C(=O)COc1ccccc1)c1nc2c(Cl)cccc2s1	-13.9%
O=C1CC(c2cccc(Cl)c2)CC(O)=C1C=Nc1ccccc1 (stereo not drawn)	-11.9%
COC(=O)c1ccc(NC(=O)CN(c2ccc(C)cc2)S(=O)(=O)c2c(C)n[nH]c2C)cc1	38.8% (active)
OC(COc1cccc2ccccc12)CN1CCN(c2ccccn2)CC1 (stereo not drawn)	50.8% (active)
C/C(Cc1ccccc1)=N\NC(=O)CNC(=O)c1ccccc1Cl	-3%
Cc1nccn1CC(=O)N/N=C/c1ccc(O)c(O)c1	2.53%
CC(=O)Nc1ccc(NC(=O)C(C)n2c3ccccc3c3nc(=O)cc(C)n32)cc1 (stereo not drawn)	-7.92%
COc1ccc(C(=O)OCC(=O)NC(=O)CCSc2ccccc2)cc1	-33.3%
COc1cccc(CNC(=O)CCC2CCCN(Cc3ccc(OC(F)F)cc3)C2)c1 (stereo not drawn)	4.57%
NC(=O)C1(N2CCCCC2)CCN(C(=O)c2ccc(C#Cc3ccccc3)o2)CC1	62.8% (active)
C=CCNC(=O)/C=C/c1ccc(C(C)C)cc1	9.4%
CSc1ccccc1C(=O)NCc1ccccc1	1.48%
CCNS(=O)(=O)c1ccc(NC(=O)Nc2cccc(OC)c2)cc1	13.3%
O=C(Nc1cccc(S(=O)(=O)N2CCCCC2)c1)c1ccc2c(c1)OCO2	-8.28%
O=C(Nc1ccccc1)C1CC(=O)n2c(nc3ccccc32)N1 (stereo not drawn)	16.2%
S=C(NCc1ccc2c(c1)OCO2)NCc1ccco1	-4.25%
O=S(=O)(Nc1ccccn1)c1cccc(S(=O)(=O)c2ccc(Cl)cc2)c1	-10.4%
Cc1ccccc1Nc1c(-c2ccccc2)nc2ncccn12	46.3%
Cc1cc(C)c(NC(=O)C[N+](C)(C)CC(O)COc2cccc3ccccc23)c(C)c1 (stereo not drawn)	86.4% (active)
O=C(Nc1ccc2c(c1)CCC2)c1cccc(S(=O)(=O)N2CCN(c3ccc(F)cc3)CC2)c1	24.4%
CCCCNC(=O)C1CCC(CNS(=O)(=O)c2ccc(NC(C)=O)cc2)CC1 (stereo not drawn)	-15.8%
Cc1ccn(-c2cccc(-n3ccc(C)n3)n2)n1	-27.2%
NC(=O)CC[C@@H]1NC(=O)[C@H](CO)NC(=O)c2cc([N+](=O)[O-])cc(I)c2NCC[C@@H](C(N)=O)NC1=O	-22.3%
COC(=O)c1sc(-c2ccc(C(C)(C)C)cc2)cc1NC(=O)/C=C/C(=O)O	51.4% (active)

SMILES	activation
C/C(=N\NC(=O)NC1CCCCC1)c1ccc(OC(F)F)cc1OC(F)F	-17%
Cc1ccccc1-n1nnc2c(=O)oc3ccccc3c21	65.8% (active)
Cc1cc(Cl)ccc1NC(=S)NCCCN1CCCC1=O	3.39%
CCN(CC)CC(=O)c1c[nH]c2ccc(OC)cc12	-5.01%
Cc1ccc(OCC(O)CN2CCN(CC(O)COc3ccc(C)cc3Cl)CC2)c(Cl)c1 (stereo not drawn)	6.61%
Cc1nn2c(NCCN(C)C)c3c(nc2c1-c1ccccc1)CCC3	22.6%
CCSc1sc(CC)cc1C=O	-2.95%
O=C(NC1CCN(Cc2ccccc2)CC1)c1ccc(Oc2cc(Cl)cc(Cl)c2)o1	2.83%
COCCn1nnnc1C(c1ccccc1Cl)N1CCN(c2ccccc2OC)CC1 (stereo not drawn)	89.3% (active)
COc1ccc(CCn2ccc(O)c(Cc3ccc(Cl)cc3Cl)c2=O)cc1OC	-7.77%
CN(c1ccccc1)S(=O)(=O)c1cccc(NC(=O)Cc2c(F)cccc2Cl)c1	-12%
CCC(C)Cn1c(O)cc2nn(-c3nc4ccccc4s3)c(=O)c-2c1C (stereo not drawn)	13.9%
C[C@@H]1NC(=O)c2cc([N+](=O)[O-])cc(F)c2NCCC[C@@H](C(N)=O)NC(=O)[C@H](CC(N)=O)NC1=O	3.2%
OC(COCC1COc2ccccc2O1)CN1CCN(c2ccc(F)cc2)CC1 (stereo not drawn)	74.5% (active)
Cc1cc(/C=C2/SC(=O)N(CC(=O)N3CCCC3)C2=O)ccc1N1CCOCC1	15.8%
CN(c1ccccc1)S(=O)(=O)c1ccc(Cl)c(C(=O)OCC(=O)NCc2ccco2)c1	16.8%
CCc1cc(-c2n[nH]c(=S)n2CC(C)C)cs1	-23.7%
COc1ccc(C2c3[nH]c4ccccc4c3CCN2CCCn2cccn2)cc1C (stereo not drawn)	-23.6%
Cc1ccc(NC(=S)N2CCCC(c3ccccc3)=N2)cc1	-12%
CCOC(=O)c1cccc(NC(=O)CN(c2ccc(C)cc2)S(=O)(=O)c2c(C)noc2C)c1	18.8%
COc1ccc2[nH]c(=S)cc(C)c2c1	-18.7%
Cc1ccc(C(=O)Nc2nnc(-c3cccs3)s2)cc1C	19.3%
O=C(CN1C(=O)CC(c2ccccc2)S(=O)(=O)c2ccccc21)NC1CCCC1 (stereo not drawn)	-1.33%
Cc1ccc(C)c(NC(=O)CSc2nc3c(oc4ccccc43)c(=O)n2-c2ccccc2)c1	-11.9%

SMILES	activation
CC(C)(C)CC(C)(C)NCC(O)COCCOc1ccc(Br)cc1 (stereo not drawn)	-16.3%
Cc1cc(NC(=O)COC(=O)COc2ccc(Cl)cc2C)c([N+](=O)[O-])cc1C	-0.92%
Cc1ccc(N(CC(=O)Nc2cccc(N(C)S(C)(=O)=O)c2)S(C)(=O)=O)cc1	25.3%
S=c1[nH]nc(-c2cc(-c3ccccc3)n[nH]2)n1/N=C/c1c2ccccc2cc2ccccc12	6.62%
CC(CCc1ccccc1)NCC(O)c1cccc([N+](=O)[O-])c1 (stereo not drawn)	107% (active)
CCCCCCCCc1c(O)nc(-n2[nH]c(C)c(CCO)c2=O)[nH]c1=O	11.5%
O=C(/C=C/c1cnc2ccccc2n1)NC1CCCCCC1	-3.45%
CCOC(=O)CCCNC(=O)COC(=O)/C=C/c1ccc2c(c1)OCO2	-7.21%
CC(=O)O[C@]1(C(C)=O)CC[C@H]2[C@@H]3C=C(C)C4=CC(=O)CC[C@]4(C)[C@H]3CC[C@@]21C	-14.5% and 5.59%
Cc1cc(C)cc(OCC(=O)NCc2cc(C)nc3ccccc23)c1	0.39%
COC(=O)c1ccc(NC(=O)Nc2ccc(C)cc2)cc1	101% (active)
O=C(CN1CCN(c2ccc(O)cc2)CC1)Nc1cc(S(=O)(=O)N2CCOCC2)ccc1Cl	-5.24%
NC(=O)C1(N2CCCCC2)CCN(C(=S)Nc2ccc(Cl)cc2)CC1	-0.45%
OCC1(CCc2ccccc2)CCN(Cc2ccc3nsnc3c2)CC1	-0.79%
COc1ccc(NC(=O)c2nc(-n3nc(C)cc3C)ccc2Cl)cc1Cl	9.04%
COc1ccc(C(=O)Nc2ccc(-n3nncc3C(C)(C)C)cc2)cc1	1.57%
COc1ccccc1C(c1nnnn1C(C)(C)C)N1CCN(Cc2ccccc2)CC1 (stereo not drawn)	-17.5%
CC(C)(O)C#Cc1ccc(C(=O)N2CCC(C(N)=O)(N3CCCCC3)CC2)cc1	4.73%
O=C1/C(=C/c2coc3ccc(O)cc3c2=O)SC(=S)N1c1ccccc1	47% (active)
CC1CCN(C2=NC(=O)/C(=C/c3cn[nH]c3-c3ccccc3)S2)CC1	1.73%
Cn1cnnc1SCC(=O)NNC(=O)COc1ccc(Br)cc1	-5.38%
